In PubChem BioAssay (NCI):
Compounds without any hit were thinned out: in the full panel of roughly 79,000, 15% have a hit. The source made the active and inactive calls. Rule as the data show it: active = growth inhibition above about 70%; inactive = the rest.

How the values were obtained:
[1] = NCI Yeast Anticancer Drug Screen. Data for the sgs1 strain (AID 173);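 also: 0% = growth of vehicle-only control cultures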; details: S. cerevisiae sgs1 mutant, hits give high values
How it was run: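 A genetically defined yeast mutant is incubated with the test compound, and its growth is compared to that of the same strain given vehicle.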

[2] = NCI Yeast Anticancer Drug Screen. Data for the mlh1 rad18 strain (AID 175); details: S. cerevisiae mlh1 rad18 strain growth inhibition, hits give high values
How it was run: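 Steps: expose repair-defective yeast to compound; measure growth; express inhibition against vehicle-treated controls.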

[3] = NCI Yeast Anticancer Drug Screen. Data for the rad18 strain (AID 177); details: S. cerevisiae rad18 mutant growth inhibition, hits give high values
How it was run: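 Measured value is growth inhibition of a yeast strain bearing a DNA repair alteration, referenced to vehicle-treated cells.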

[4] = NCI Yeast Anticancer Drug Screen. Data for the rad52 strain (AID 147);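 also: 0% = growth of vehicle-treated control cultures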; details: S. cerevisiae rad52 mutant growth inhibition, hits give high values
How it was run: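 Here a repair-compromised yeast strain receives each compound; its growth is then quantified and normalised to vehicle-only controls.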

[5] = NCI Yeast Anticancer Drug Screen. Data for the rad50EPP+ strain (AID 151);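 also: 0% = growth of vehicle-treated control cultures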; details: S. cerevisiae rad50 mutant strain, hits give high values
How it was run: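 Read-out is yeast growth inhibition relative to vehicle; cells used were the rad50EPP+ strain.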

[6] = NCI Yeast Anticancer Drug Screen. Data for the mgt1 strain (AID 153); details: S. cerevisiae mgt1 mutant growth inhibition, hits give high values
How it was run: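 Measured: inhibition of mgt1 yeast growth by compound, normalized to vehicle-treated cultures.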

[7] = NCI Yeast Anticancer Drug Screen. Data for the rad50 strain (AID 155);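 also: 0% = growth of vehicle-only cultures of the same strain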; details: S. cerevisiae rad50 strain growth inhibition, hits give high values
How it was run: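 Genetically altered yeast (DNA repair pathway); compound treatment; growth inhibition vs vehicle ctrl.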

[8] = NCI Yeast Anticancer Drug Screen. Data for the mec2-1 strain (AID 157); details: S. cerevisiae mec2-1 strain, hits give high values
How it was run: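 Using mec2-1 yeast: add compound, measure growth, express inhibition versus vehicle-treated cultures.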

[9] = NCI Yeast Anticancer Drug Screen. Data for the rad14 strain (AID 159);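 also: 0% = growth of vehicle-treated control cultures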; details: S. cerevisiae rad14 strain growth inhibition, hits give high values
How it was run: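 Test compounds were applied to a repair-deficient yeast strain. Its growth was then compared with that of cultures given vehicle alone, and inhibition was expressed relative to those controls.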

[10] = NCI Yeast Anticancer Drug Screen. Data for the sgs1 mgt1 strain (AID 161);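 also: 0% = growth of cultures given vehicle only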; details: S. cerevisiae sgs1 mgt1 strain, hits give high values
How it was run: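 Growth of a repair-deficient yeast mutant was monitored after compound treatment and expressed as inhibition relative to vehicle-treated cultures.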

[11] = NCI Yeast Anticancer Drug Screen. Data for the CLN2oe strain (AID 163);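 also: 0% = growth of vehicle-only control cultures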; details: S. cerevisiae CLN2oe strain, hits give high values
How it was run: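 Whole-cell yeast growth assay. A strain engineered for altered cell-cycle control received compound, and inhibition relative to vehicle-treated cultures was recorded.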

[12] = NCI Yeast Anticancer Drug Screen. Data for the cln2 rad14 strain (AID 165);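 also: 0% = growth equal to vehicle treated cultures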; details: S. cerevisiae cln2 rad14 strain, hits give high values
How it was run: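 Yeast strain cln2 rad14, bearing defects in cell cycle control and DNA repair, serves as the test system; values reflect growth inhibition compared with vehicle.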

[13] = NCI Yeast Anticancer Drug Screen. Data for the bub3 strain (AID 167); details: S. cerevisiae bub3 mutant strain, hits give high values
How it was run: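 Yeast carrying a defined mutation is treated with each compound, and growth is compared with that of vehicle-exposed cells to give inhibition.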

[14] = NCI Yeast Anticancer Drug Screen. Data for the wt2 strain (AID 169);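 also: 0% = growth of vehicle-treated yeast cultures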; details: S. cerevisiae wt2 strain growth inhibition, hits give high values
How it was run: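 Treated yeast vs. vehicle-treated yeast: growth inhibition determined.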

[15] = NCI Yeast Anticancer Drug Screen. Data for the mlh1 strain (AID 171);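 also: 0% = growth of vehicle-treated control cultures of the same strain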; details: S. cerevisiae mlh1 strain growth inhibition, hits give high values
How it was run: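 A yeast strain with a defined genetic lesion serves as the test organism. Cultures receive compound or vehicle, and growth is measured.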

[16] = at 5.0 µM (retest, dose inferred, filed as 0.5)
[17] = at 50.0 µM (retest, dose inferred, filed as 5.0)

Measured: growth inhibition

Cc1ccc2nc(-c3cccc([N+](=O)[O-])c3)oc(=O)c2c1
inactive: [1]; at 1.2 µM -20% | [1]; at 3.7 µM -16% | [1]; at 11.0 µM -19% | [1]; at 33.0 µM -18% | [1]; at 100.0 µM -11% | [2]; [16] 34% | [2]; [17] 67% | [2]; at 50.0 µM 14.7% | [3]; at 1.2 µM -14% | [3]; at 3.7 µM -4% | [3]; at 11.0 µM -19% | [3]; at 33.0 µM -28% | [3]; at 100.0 µM -42%

Cc1c2cc[n+](Cc3ccc(I)cc3)cc2c(C)c2c1[nH]c1ccccc12
active: [4]; at 11.0 µM 96% | [4]; at 33.0 µM 98% | [4]; at 100.0 µM 95% | [5]; at 33.0 µM 90% | [5]; at 100.0 µM 96% | [6]; at 11.0 µM 90% | [6]; at 33.0 µM 97% | [6]; at 100.0 µM 96% | [7]; at 11.0 µM 96% | [7]; at 33.0 µM 95% | [7]; [17] 93% | [7]; at 50.0 µM 85.5% | [7]; at 100.0 µM 89% | [8]; at 11.0 µM 96% | [8]; at 33.0 µM 97% | [8]; [17] 95% | [8]; at 50.0 µM 87.2% | [8]; at 100.0 µM 95% | [9]; at 11.0 µM 94% | [9]; at 33.0 µM 97% | [9]; at 100.0 µM 96% | [10]; [16] 74% | [10]; [17] 94% | [10]; at 50.0 µM 85.8% | [11]; at 11.0 µM 92% | [11]; at 33.0 µM 97% | [11]; at 100.0 µM 94% | [12]; [17] 94% | [12]; at 50.0 µM 86% | [13]; at 11.0 µM 97% | [13]; at 33.0 µM 96% | [13]; [17] 94% | [13]; at 50.0 µM 83.3% | [13]; at 100.0 µM 89% | [14]; at 11.0 µM 87% | [14]; at 33.0 µM 97% | [14]; at 100.0 µM 96% | [15]; at 11.0 µM 95% | [15]; at 33.0 µM 97% | [15]; at 100.0 µM 96% | [1]; at 11.0 µM 96% | [1]; at 33.0 µM 97% | [1]; at 100.0 µM 96% | [2]; [17] 94% | [2]; at 50.0 µM 89.8% | [3]; at 11.0 µM 97% | [3]; at 33.0 µM 96% | [3]; at 100.0 µM 93%
inactive: [4]; at 1.2 µM 39% | [4]; at 3.7 µM 36% | [5]; at 1.2 µM 30% | [5]; at 3.7 µM 29% | [5]; at 11.0 µM 34% | [6]; at 1.2 µM 9% | [6]; at 3.7 µM -1% | [7]; at 1.2 µM 18% | [7]; at 3.7 µM 12% | [7]; [16] 5% | [8]; at 1.2 µM 19% | [8]; at 3.7 µM 8% | [8]; [16] 33% | [9]; at 1.2 µM 12% | [9]; at 3.7 µM 0% | [11]; at 1.2 µM 14% | [11]; at 3.7 µM 19% | [12]; [16] 17% | [13]; at 1.2 µM 18% | [13]; at 3.7 µM 18% | [13]; [16] 55% | [14]; at 1.2 µM -21% | [14]; at 3.7 µM -24% | [15]; at 1.2 µM 35% | [15]; at 3.7 µM 35% | [1]; at 1.2 µM 42% | [1]; at 3.7 µM 27% | [2]; [16] 35% | [3]; at 1.2 µM 40% | [3]; at 3.7 µM 31%

CN(C)c1nc(=Nc2cccc(Cl)c2)ss1
inactive: [4]; at 1.2 µM 7% | [4]; at 3.7 µM 34% | [5]; at 1.2 µM 9% | [5]; at 3.7 µM 42% | [6]; at 1.2 µM 9% | [6]; at 3.7 µM 47% | [7]; at 1.2 µM 5% | [7]; at 3.7 µM 32% | [8]; at 1.2 µM 11% | [8]; at 3.7 µM 28% | [8]; [16] 56% | [9]; at 1.2 µM 6% | [9]; at 3.7 µM 30% | [11]; at 1.2 µM -5% | [11]; at 3.7 µM 11% | [12]; [16] 17% | [13]; at 1.2 µM 1% | [13]; at 3.7 µM 28% | [13]; [16] 69% | [14]; at 1.2 µM 9% | [14]; at 3.7 µM 32% | [15]; at 1.2 µM 11% | [15]; at 3.7 µM 50% | [1]; at 1.2 µM 15% | [1]; at 3.7 µM 52% | [3]; at 1.2 µM 12% | [3]; at 3.7 µM 48%
active: [4]; at 11.0 µM 89% | [4]; at 33.0 µM 99% | [4]; at 100.0 µM 99% | [5]; at 11.0 µM 92% | [5]; at 33.0 µM 99% | [5]; at 100.0 µM 99% | [6]; at 11.0 µM 98% | [6]; at 33.0 µM 99% | [6]; at 100.0 µM 99% | [7]; [16] 75% | [7]; at 11.0 µM 89% | [7]; at 33.0 µM 99% | [7]; [17] 99% | [7]; at 50.0 µM 99.5% | [7]; at 100.0 µM 99% | [8]; at 11.0 µM 96% | [8]; at 33.0 µM 100% | [8]; [17] 99% | [8]; at 50.0 µM 99.7% | [8]; at 100.0 µM 100% | [9]; at 11.0 µM 97% | [9]; at 33.0 µM 99% | [9]; at 100.0 µM 99% | [10]; [16] 90% | [10]; [17] 99% | [10]; at 50.0 µM 99.7% | [11]; at 11.0 µM 71% | [11]; at 33.0 µM 99% | [11]; at 100.0 µM 99% | [12]; [17] 99% | [12]; at 50.0 µM 99.4% | [13]; at 11.0 µM 98% | [13]; at 33.0 µM 99% | [13]; [17] 98% | [13]; at 50.0 µM 98.3% | [13]; at 100.0 µM 99% | [14]; at 11.0 µM 90% | [14]; at 33.0 µM 99% | [14]; at 100.0 µM 99% | [15]; at 11.0 µM 96% | [15]; at 33.0 µM 99% | [15]; at 100.0 µM 99% | [1]; at 11.0 µM 95% | [1]; at 33.0 µM 99% | [1]; at 100.0 µM 99% | [2]; [16] 89% | [2]; [17] 99% | [2]; at 50.0 µM 99.5% | [3]; at 11.0 µM 97% | [3]; at 33.0 µM 99% | [3]; at 100.0 µM 99%
